From PubChem BioAssay (NCI)
Compounds without any hit were thinned out: in the full panel of roughly 83,000, 20% have a hit.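 Single-dose data. Exposure time 48 hours. Values below 10 considered active.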 Values without a mark were called inactive. The source made the active and inactive calls.

Legend:
Test in all cases: NCI-60 one-dose screen, 48 h (100 = growth as untreated, 0 = no growth, -100 = all killed)
Details in all cases: 10 µM unless noted
[1] = test system: T-47D breast
[2] = test system: BT-549 breast
[3] = test system: MDA-MB-435 melanoma
[4] = test system: SW-620 colon
[5] = test system: MCF7 breast
[6] = test system: HCT-116 colon
[7] = test system: HCC-2998 colon
[8] = test system: KM12 colon

COc1cccc(-c2cc(C(=O)Nc3ccc(/C=C/c4ccc(OC5CCN(C)CC5)cc4)cc3)ccc2OC)c1
growth [1]: 53% | growth [2]: 23.1% | growth [3]: -77.4% (active) | growth [4]: -60.5% (active) | growth [5]: -34.9% (active) | growth [6]: -93.4% (active) | growth [7]: 74.9% | growth [8]: -72.8% (active)

O=C(/C=C(/C=C/c1csc2ccccc12)OB(F)F)/C=C/c1csc2ccccc12
growth [1]: 38.4% | growth [2]: 4.74% (active) | growth [3]: -18.6% (active) | growth [4]: 5.19% (active) | growth [5]: 39.9% | growth [6]: -57.7% (active) | growth [7]: 92% | growth [8]: 37.7%

O=C1Nc2cc(Cl)ccc2/C1=C\c1c(-c2ccc(F)cc2)nc2ccccn12
growth [1]: 24.2% | growth [2]: 21.6% | growth [3]: -55% (active) | growth [4]: 9.82% (active) | growth [5]: 2.1% (active) | growth [6]: -80.1% (active) | growth [7]: 31.5% | growth [8]: -1.1% (active)

COc1cc(C=O)ccc1OC1OC(COC(C)=O)C(OC(C)=O)C(OC(C)=O)C1OC(C)=O (stereo not given)
growth [1]: 92.4% | growth [2]: 102% | growth [3]: 107% | growth [4]: 99.7% | growth [5]: 97.3% | growth [6]: 100% | growth [7]: 108% | growth [8]: 103%

O=C1Nc2cc(-c3cccc([N+](=O)[O-])c3)ccc2/C1=C/c1ccc[nH]1
growth [1]: -10.6% (active) | growth [2]: 23% | growth [3]: 97.7% | growth [4]: 93.3% | growth [5]: 16% | growth [6]: 97.9% | growth [7]: 61% | growth [8]: 46.7%

Cc1ccc(-c2csc(NC(=O)CSc3nc(-c4ccccc4)cc(=O)[nH]3)n2)cc1
growth [1]: 78.1% | growth [2]: 114% | growth [3]: 106% | growth [4]: 96.2% | growth [5]: 82.9% | growth [6]: 98.5% | growth [7]: 106% | growth [8]: 94.8%

Brc1ccc(Nc2csc(-c3ccccn3)n2)cc1
growth [1]: 82.6% | growth [2]: 101% | growth [3]: 100% | growth [4]: 71% | growth [5]: 87.2% | growth [6]: 88.8% | growth [7]: 92.2% | growth [8]: 72.7%

COc1cc2cc(CN3CCN(c4nccc(-c5ccc6ccccc6c5)n4)CC3)c(=O)[nH]c2cc1OC
growth [1]: 81.5% | growth [2]: 95.6% | growth [3]: 91.1% | growth [4]: -55% (active) | growth [5]: 42.8% | growth [6]: -25.4% (active) | growth [7]: 101% | growth [8]: 83.4%

O=C(NCCc1ccccc1)Nc1ccc2cc3ccc(NC(=O)NCCc4ccccc4)cc3nc2c1
growth [1]: 29.7% | growth [2]: 70.6% | growth [3]: -13.7% (active) | growth [4]: 1.33% (active) | growth [5]: 0.969% (active) | growth [6]: -32.5% (active) | growth [7]: -8.17% (active) | growth [8]: 47.7%

CC(=O)OC[C@]12CC[C@@H](C(=O)CBr)[C@@H]1[C@H]1CC[C@@H]3[C@@]4(C)CC[C@H](OC(C)=O)C(C)(C)[C@@H]4CC[C@@]3(C)[C@]1(C)CC2
growth [1]: 85.3% | growth [2]: 84% | growth [3]: 93.3% | growth [4]: 100% | growth [5]: 89% | growth [6]: 88.2% | growth [7]: 111% | growth [8]: 97.7%

CCCOc1ccc(/C=N/Nc2cc(C)nc3ccc(Br)cc23)cc1
growth [1]: 96.4% | growth [2]: 99.3% | growth [3]: 85.8% | growth [4]: 6.14% (active) | growth [5]: 37.3% | growth [6]: 26.6% | growth [7]: 57.3% | growth [8]: 76.2%

S=c1cc(S)c2cc(Br)ccc2[nH]1
growth [1]: 84.5% | growth [2]: 90.7% | growth [3]: 95.5% | growth [4]: 99.2% | growth [5]: 88.7% | growth [6]: 78.2% | growth [7]: 102% | growth [8]: 101%

COc1cc2c(c(O)c1Br)C(=O)c1c(O)cc(C[C@H](C)O)cc1[C@H]2[C@H]1c2cc(C[C@H](C)O)cc(O)c2C(=O)c2c1cc(OC)c(Br)c2O
growth [1]: 8.03% (active) | growth [2]: 17.3% | growth [3]: 9.24% (active) | growth [4]: 18.2% | growth [5]: 8.05% (active) | growth [6]: 10.1% | growth [7]: 26% | growth [8]: 9.13% (active)

COc1ccc(/C=C(\C#N)n2nc3cccc(F)c3n2)cc1
growth [1]: 90.5% | growth [2]: 109% | growth [3]: 77.4% | growth [4]: 103% | growth [5]: 89.5% | growth [6]: 101% | growth [7]: 107% | growth [8]: 93.7%

O=C(/C(=C\c1ccc([N+](=O)[O-])cc1)S(=O)Cc1ccc(F)cc1)c1ccc(F)cc1 (stereo not given)
growth [1]: 10.3% | growth [2]: 74.6% | growth [3]: 53.7% | growth [4]: -33.5% (active) | growth [5]: 16.4% | growth [6]: -20.5% (active) | growth [7]: 45.9% | growth [8]: 43.4%
